Source: PubChem BioAssay (NCI)
About 83,000 compounds went through this panel and 20% of them were active in at least one assay; those are over-represented in the sample as a whole.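 48-hour exposure, single concentration, 96-well plates; percent growth endpoint where 0 means no net growth. Active: below 10.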 Values without a mark were called inactive. Active and inactive are the calls of the source.

What follows are compounds tested on MDA-MB-468 breast (assay: NCI-60 one-dose screen, 48 h (100 = growth as untreated, 0 = no growth, -100 = all killed)). Conditions: 10 µM unless noted.

**Q.** `C=CCn1c(C)nc2cc(Nc3nc(Nc4ccc5nc(C)n(CC=C)c5c4)c4ccccc4n3)ccc21` was tested. Which growth did it give?
**A.** -85% (active)

**Q.** For `O=[N+]([O-])c1ccc2[nH]cc(-c3c4ccccc4cc4[nH]c5ccc([N+](=O)[O-])cc5c34)c2c1`, which growth is on record?
**A.** 23.9%

**Q.** Which growth does the source give for `CC1SC(c2ccc(Cl)cc2)N(CCc2cccs2)C1=O` (stereo not given) here?
**A.** -38.4% (active)

**Q.** `Nc1ccc2c(c1)Cc1cc(Cl)c(Cl)cc1-2` was tested. Which growth did it give?
**A.** 34.4%

**Q.** Which growth does the source give for `O=[N+]([O-])c1ccc2c(c1)Cc1ccccc1-2` here?
**A.** 84.1%

**Q.** For `CCCCCCC12CCC(=O)N1CCc1cncn12` (stereo not given), which growth is on record?
**A.** 85%

**Q.** Which growth does the source give for `S=C(NCCNC(=S)[S][Sn]([c]1ccccc1)([c]1ccccc1)[c]1ccccc1)[S][Sn]([c]1ccccc1)([c]1ccccc1)[c]1ccccc1` here?
**A.** -97.9% (active)

**Q.** How did the growth turn out when `COc1ccc(Nc2ncnc3c2c(SC)nn3-c2ccccc2)cc1` was run?
**A.** 69.2%

**Q.** For `Cc1ccc(NC(=O)c2cc(-c3nc4ccccc4s3)c(=O)n(NS(=O)(=O)c3ccc(Cl)cc3)c2N)cc1`, which growth is on record?
**A.** 109%

**Q.** How did the growth turn out when `COc1cc(-c2nc(-c3ccccc3)c(-c3ccccc3)[nH]2)cc(OC)c1O` was run?
**A.** -49.2% (active)

**Q.** `O=C(O)C1CCCCN1c1nc(Cl)nc(Cl)n1` (stereo not given) was tested. Which growth did it give?
**A.** 102%

**Q.** `NC(N)=NC(N)=NCCCc1ccccc1` was tested. Which growth did it give?
**A.** -0.206% [100 µM] (active)

**Q.** `Fc1cnccc1-c1nc2ccc3[nH]ncc3c2c2c1CCCC2` was tested. Which growth did it give?
**A.** 1.78% (active)

**Q.** `CC(C)c1ccc(C(=O)Nc2sc3c(c2C#N)CCC(=O)C3)cc1` was tested. Which growth did it give?
**A.** -45.7% (active)

**Q.** How did the growth turn out when `NCCCc1nnc(CCC(=O)c2nc3ccccc3[nH]2)o1` was run?
**A.** 107%

**Q.** With `O=C(/C=C/c1cn(-c2ccccc2)nc1-c1ccc(Cl)cc1)c1cc2ccccc2oc1=O` as the compound, how does the growth read?
**A.** 64.6%

**Q.** With `COc1cc(/C=C/C(=O)c2ccc(Oc3ncnc4ccccc34)cc2)cc(OC)c1OC` as the compound, how does the growth read?
**A.** 13.8%

**Q.** For `N#CC1CCc2c(c(-c3ccc4nc(N)sc4c3)nc3ccc4[nH]ncc4c23)C1` (stereo not given), which growth is on record?
**A.** 21.4%

**Q.** Which growth does the source give for `COc1ccc(/C(=C\c2ccccc2)C(=O)O)cc1OC` here?
**A.** 93.2%

**Q.** With `COc1ccc(N)c(-c2cc3c(c4c2[nH]c2ccc(OC)cc24)CCCC3)c1` as the compound, how does the growth read?
**A.** 94.5%

**Q.** With `Cc1ccccc1NC(=O)Oc1ccc(Cl)cc1C(=O)c1ccccc1` as the compound, how does the growth read?
**A.** 88.2%

**Q.** `Cn1ccnc1C(=O)/C=C/c1ccc(C(=O)Nc2ccc(F)cc2)cc1` was tested. Which growth did it give?
**A.** 14.9%

**Q.** For `O=C1C=CC2(O)OC/C(=C\c3ccccc3)C(O)=C2C1=O` (stereo not given), which growth is on record?
**A.** 10.3%

**Q.** For `OC(COCc1ccccc1)COCc1ccccc1`, which growth is on record?
**A.** 108%

**Q.** Which growth does the source give for `COc1ccccc1N1CCN(CCn2c(=O)c3c(c4ccccc4n3C)n(C)c2=O)CC1` here?
**A.** 92%

**Q.** `N#CC1=C(N2CCOCC2)NC2c3ccccc3Sc3ccccc3N2C1=N` (stereo not given) was tested. Which growth did it give?
**A.** 99.9%

**Q.** How did the growth turn out when `OC(c1ccc(F)c(C(F)(F)F)c1)c1cnccc1NC1CCCCC1` (stereo not given) was run?
**A.** 9.9% (active)

**Q.** For `CSc1ccc(Cl)c(C(=O)Nc2sccc2C(N)=O)c1`, which growth is on record?
**A.** -7.28% (active)

**Q.** With `CCC(C)(O)c1ccc(C)cc1` (stereo not given) as the compound, how does the growth read?
**A.** 110%

**Q.** Which growth does the source give for `CCOC(=O)c1ccc(NCCC(=O)O)cc1` here?
**A.** 95.5%

**Q.** How did the growth turn out when `OC(c1ccccc1)(c1ccccc1)C(F)(F)F` was run?
**A.** 113%

**Q.** How did the growth turn out when `COCCOc1ccc(-c2csc(NC(=O)CN3CCN(CCO)CC3)n2)cc1NS(=O)(=O)c1cccc2c(N(C)C)cccc12` was run?
**A.** 60.7%

**Q.** Which growth does the source give for `CC1CCCN(CCCCCOc2ccc3oc4ccccc4c(=O)c3c2)C1` (stereo not given) here?
**A.** 52.2%

**Q.** Which growth does the source give for `COC(=O)c1c(C)c2n(c1C)C(=O)C(c1ccccc1)=C2` here?
**A.** 39.1%

**Q.** For `Cc1cc(Br)nnc1Br`, which growth is on record?
**A.** 101%

**Q.** For `CCOC(=O)C#Cc1c(C(=O)OCC)nnn1[C@@H]1O[C@H](CO)[C@H]2OC3(CCCCC3)O[C@H]21`, which growth is on record?
**A.** -19.7% (active)

**Q.** For `CC(=O)OC1C=CC(OC(C)=O)O1` (stereo not given), which growth is on record?
**A.** 101%

**Q.** Which growth does the source give for `CC(=O)Nc1ccc2cc3ccc(NC(C)=O)cc3nc2c1` here?
**A.** 56.5%

**Q.** How did the growth turn out when `O=C1NC(=S)NC(=O)C1=Cc1cccc(C=C2C(=O)NC(=S)NC2=O)c1` was run?
**A.** 103%

**Q.** For `COc1cccc(-c2nc(SCC(=O)Nc3ccc(C(=O)/C=C/c4ccc(OC)c(OC)c4)cc3)[nH]c(=O)c2C#N)c1`, which growth is on record?
**A.** 65.7%
